Consider 24 compounds from PubChem BioAssay (NCATS).

The structures appear in SMILES notation. Several values for one entry are separate records, joined by “and”; a condition that tells them apart may be missing. Identical values can stand only once. Inconclusive results are not listed. Activity calls are given as the source filed them. Unless noted, calls come from the whole dose curve; as a rule, active = well fitted curve in the direction sought with a large enough effect; inconclusive = small, poorly fitted or top-dose-only effect, or another doubt; inactive = no such curve, though single readings can be large; an effect the other way counts as inactive or inconclusive.

Test [1] can be described thus: qHTS for compounds that reverse cellular toxicity of Amyloid beta (A-beta) peptide in yeast: LOPAC Validation Assay (AID 720559).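 Note: plate controls were DMSO for no effect and equimolar ferric chloride plus clioquinol rescue for full effect.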 Particulars: Potency: rescue of growth toxicity. An outline of the steps: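 Rescue of A-beta toxicity was scored as yeast growth by 600 nm absorbance after 48 hr at 30 C with compound. Normalization used DMSO (negative) and equimolar ferric chloride plus clioquinol (positive).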

A short description of test [2]: qHTS for Activators of Parkin Expression: LOPAC Validation Assay (FLuc Reporter) (AID 720573;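 note: 0% = DMSO and 100% = positive control compounds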). An outline of the steps:
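FLuc signal from Parkin-promoter coincidence reporter neuronal cells, normalized to DMSO and positive control (100%). Cells (1,500/well) pre-incubated 24 h, then exposed to LOPAC compounds in 7-point dose response for 24 h at 37 C, 5% CO2.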
Background: In qHTS, concentration-response curves come from the screen itself.

Test [3] deals with T1, Hexokinase-4 (Homo sapiens) + Glucokinase regulatory protein (Homo sapiens) (UniProt P35557+Q14397). The test is described as follows: qHTS assay for inhibitors of recombinant human GCK-GKRP interaction: Diaphorase-coupled assay (AID 743205). An outline of the steps:
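A kinetic fluorescence read (Ex 525/Em 590 nm, every minute for 30 minutes) tracked resorufin from a G6PDH-diaphorase coupled GCK reaction. It contained 10 nM GST-GCK, 10 nM FLAG-GKRP, 5 mM glucose, 0.4 mM ATP in Hepes pH 7.6. Normalized to with/without-enzyme DMSO controls.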

The target of test [4] is T1, Hexokinase-4 (Homo sapiens) + Glucokinase regulatory protein (Homo sapiens). The test is described as follows: qHTS assay for inhibitors of recombinant human GCK-GKRP interaction: ADP-Glo assay (AID 743206).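 Note: plate controls were DMSO plus enzyme for no effect and no enzyme for full effect.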 In a few lines: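 GST-GCK and FLAG-GKRP (15 nM each in the dispensed mix, with 2 uM S6P) react with 0.4 mM ATP and 5 mM glucose (final) in Hepes pH 7.6 for 60 min at room temperature. ADP is measured by ADP-Glo luminescence.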

The target is the same in test [5]. The test is described as follows: qHTS assay for inhibitors of recombinant human GCK-GKRP interaction: HTRF assay (AID 743207).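 Note: 0% = DMSO with GCK present and -100% = DMSO wells lacking GCK.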 An outline of the steps: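 After 60 min equilibration at room temperature with anti-FLAG XL665 and anti-GST antibodies, FRET ratio (665/615 nm, excitation 320 nm) was read. Proteins: GST-GCK and FLAG-GKRP, each 5 nM, plus 2 uM S6P, pH 7.1 buffer; GCK-free wells define minimum signal.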

The nature of test [6]: qHTS Assay for Identifying Gametocytocidal Compounds (AID 743244).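 For max response: % is set by controls: 0 for no effect and ±100 for the full control effect; actives lower the fluorescent signal which means gametocytes are killed.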 Note: potency is the fitted concentration of half-maximal effect. The following applies: P. falciparum 3D7 stage III-V gametocytes, alamarBlue, 72 h; max response: stronger effect = lower value. An outline of the steps:
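Viability read-out was resazurin reduction (alamarBlue, 24 h) measured at Ex 525/Em 598 nm. Beforehand, late-stage (III-V) 3D7 P. falciparum gametocytes at 20,000 cells/well were incubated with compound 72 h at 37C under 5% CO2.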

Test [7] in a line: qHTS for Activators of Parkin Expression: LOPAC Validation Assay (NLuc Reporter) (AID 720572;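 note: 0% = DMSO and 100% = positive control compound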). An outline of the steps:
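Neuronal cells with a Parkin promoter-driven FLuc/NLuc coincidence reporter were treated 24 h at 37 C in 7-point dose response (LOPAC). NLuc luminescence read after FLuc; signals normalized to DMSO and positive control (100%).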

Test [8] in a line: qHTS profiling for inhibitors of Plasmodium falciparum (3D7) proliferation (AID 743322; call rule not given here;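 note: infected erythrocytes exposed to compound for 72 h before lysis; 100% = DMSO vehicle wells and 0% = 0.29 µM artemisinin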). Particulars: P. falciparum 3D7 proliferation; at 28.7 µM (top of the series) unless noted. In a few lines:
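Erythrocytes infected with P. falciparum (0.3% parasitemia, 2.5% hematocrit) incubated with compounds 72 h at 37 C, 5% CO2. Lysis with saponin/Triton buffer containing SYBR Green I, overnight at room temperature in the dark; DNA fluorescence (485/535 nm) normalised to 0.29 uM artemisinin and DMSO.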

Test [9] in a line: qHTS profiling for inhibitors of Plasmodium falciparum (DD2) proliferation (AID 743323; call rule not given here). The following applies: lower = more inhibition; at 28.7 µM (top of the series) unless noted. An outline of the steps: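 P. falciparum Dd2-infected erythrocytes (0.3% parasitemia, 2.5% hematocrit) exposed 72 h at 37 C, 5% CO2. Lysis with SYBR Green, overnight at room temperature, fluorescence 485/535 nm; normalized to 0.29 uM artemisinin and DMSO.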

Test [10] in a line: qHTS assay for small molecule agonists of the antioxidant response element (ARE) signaling pathway measured by Nrf2-dependant transcriptional activity (AID 720636; active = well fitted curve in the direction sought with a large enough effect in the repeat runs; an effect the other way counts as inactive or inconclusive; note: potency is the fitted concentration of half-maximal effect). In a few lines:
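Attachment 6 hr at 37 C, then compound versus DMSO vehicle for 16 hr in ARE-luc HepG2 cells (1% dialyzed FBS); luminescence recorded 30 min after ONE-Glo addition at room temperature.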

A short description of test [11]: qHTS assay for small molecule agonists of the antioxidant response element (ARE) signaling pathway measured by Nrf2-dependant transcriptional activity - cell viability counter screen (AID 720653; active = well fitted curve in the direction sought with a large enough effect in the repeat runs; an effect the other way counts as inactive or inconclusive; note: % is set by controls: 0 for no effect and ±100 for the full control effect). The following applies: ARE-bla HepG2 viability, CellTiter-Glo ATP luminescence, 16 h; max response: stronger effect = lower value. An outline of the steps: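 ARE-bla HepG2 cells treated with compounds for 16 h at 37C; this counter screen measures viability as intracellular ATP by CellTiter-Glo luminescence after 30 min at room temperature.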

A short description of test [12]: qHTS assay for cell viability of the p53RE-bla HCT-116 cell line (AID 743292). Note: % is set by controls: 0 for no effect and ±100 for the full control effect; nearly all actives have a fitted effect of over 55% in size. In a few lines: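 Compound-exposed HCT-116 (p53RE-bla) cells, 4,000 per well, were kept 16 h at 37 C following a 5 h preincubation. Cell number was estimated from total ATP by CellTiter-Glo luminescence read after 30 min at room temperature.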
Test [13] in a line: qHTS assay for cell viability of HEK293 cells (AID 743288). Note: % is set by controls: 0 for no effect and ±100 for the full control effect; nearly all actives have a fitted effect of over 50% in size. Particulars: ATP luminescence (CellTiter-Glo), 18 h; max response: stronger effect = lower value. An outline of the steps:
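Total intracellular ATP, measured with a luciferase-coupled reagent, indicates the number of viable HEK293 cells. Exposure to test chemicals lasts 18 h at 37 C in 1,536-well format at 2,000 cells/well.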

A short description of test [14]: qHTS assay for small molecule antagonists of the retinoid-related orphan receptor gamma (ROR-gamma) signaling pathway - cell viability counter screen (AID 720652; active = well fitted curve in the direction sought with a large enough effect in the repeat runs; an effect the other way counts as inactive or inconclusive;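 note: CHO reporter cells with doxycycline-induced ROR-gamma expression; compound exposure lasted 16 hr before ATP read; % is set by controls: 0 for no effect and ±100 for the full control effect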). In a few lines: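 CHO cells carrying TET-inducible ROR and RORE-luciferase reporter, plated 5 hr, then dosed with compound plus doxycycline. After 16 hr at 37 C, viability read as intracellular ATP by CellTiter-Glo luminescence.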

T1 sequence (P35557 whole entry, looked up): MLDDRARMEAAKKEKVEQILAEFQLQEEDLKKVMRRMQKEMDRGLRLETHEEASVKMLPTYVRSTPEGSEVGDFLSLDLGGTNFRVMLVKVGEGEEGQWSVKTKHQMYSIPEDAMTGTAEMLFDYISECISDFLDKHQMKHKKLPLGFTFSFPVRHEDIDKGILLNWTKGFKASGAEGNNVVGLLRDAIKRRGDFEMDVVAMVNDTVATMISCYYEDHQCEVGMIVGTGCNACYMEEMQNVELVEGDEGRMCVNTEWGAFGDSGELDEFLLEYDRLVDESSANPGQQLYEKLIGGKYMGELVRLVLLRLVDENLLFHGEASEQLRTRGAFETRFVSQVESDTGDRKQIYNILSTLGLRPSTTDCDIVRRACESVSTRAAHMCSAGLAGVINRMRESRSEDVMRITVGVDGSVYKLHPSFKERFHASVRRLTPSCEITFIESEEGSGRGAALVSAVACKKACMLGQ
T1 sequence (Q14397 whole entry, looked up): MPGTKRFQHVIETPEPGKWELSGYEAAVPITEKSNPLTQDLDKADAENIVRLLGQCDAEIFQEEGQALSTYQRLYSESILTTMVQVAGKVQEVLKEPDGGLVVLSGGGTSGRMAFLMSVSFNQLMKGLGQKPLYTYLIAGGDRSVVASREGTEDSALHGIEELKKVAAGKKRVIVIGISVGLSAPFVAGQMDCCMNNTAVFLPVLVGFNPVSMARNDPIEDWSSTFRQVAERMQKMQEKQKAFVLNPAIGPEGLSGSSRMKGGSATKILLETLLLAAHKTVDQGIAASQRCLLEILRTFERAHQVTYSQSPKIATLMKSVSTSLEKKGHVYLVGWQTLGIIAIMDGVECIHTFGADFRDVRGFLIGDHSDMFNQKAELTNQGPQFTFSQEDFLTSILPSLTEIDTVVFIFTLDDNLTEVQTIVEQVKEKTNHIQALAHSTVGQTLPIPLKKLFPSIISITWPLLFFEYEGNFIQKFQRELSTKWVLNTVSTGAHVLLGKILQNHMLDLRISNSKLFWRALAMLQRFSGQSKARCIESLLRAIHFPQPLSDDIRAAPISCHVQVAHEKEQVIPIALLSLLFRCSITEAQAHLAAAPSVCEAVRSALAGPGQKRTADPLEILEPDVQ

For the compound `CN(C)c1nc2c(Br)c(Br)c(Br)c(Br)c2[nH]1`, the Potency result in [1], in [2], in test [4] and in [5] was “inactive” in each case. For the same compound, the outcome in [3] was inactive. Moreover, the max response in [6] is 21.9% (inactive).

Take `COc1ccccc1CNCCCCCCNCCCCCCCCNCCCCCCNCc1ccccc1OC`: the Potency entry in test [1], in test [7], in test [2], in test [4] and in test [5] was “inactive” each time. In addition, in test [3], the result was inactive. In addition, the Potency in test [6] was 1000 nM (active).

For `N.N.N.N.N.N.N.N.N.N.N.N.N.N.O.O.[Ru+4].[Ru+5].[Ru+5]`, the Potency result in test [1], in test [7], in test [2] and in test [4] was “inactive” throughout. Also, the outcome in test [3] was inactive. For the same compound, the Potency in [6] is 935 nM (active).

`NCC1OC(O[C@H]2[C@H](O)[C@@H](OC3C(O)C(N)CC(N)C3OC3OC(CO)C(O)C(O)C3N)O[C@@H]2CO)C(N)C(O)C1O` (stereo not given in full): the Potency result in [1], in test [7], in test [2], in test [4] and in test [5] was “inactive” in each case. In addition, in test [3], the outcome was inactive. Moreover, in test [6], the max response is 40.6% (inactive).

As for `CCCCC#Cc1nc(NC)c2ncn([C@@H]3O[C@H](CO)[C@@H](O)[C@H]3O)c2n1`, the Potency result in test [1], in [7], in test [2], in test [4] and in test [5] was “inactive” throughout. In [3], the outcome was inactive. Also, in [6], the max response was 34.4% (inactive).

For `CNCC[C@H](Oc1ccc(C(F)(F)F)cc1)c1ccccc1`, the Potency result in test [1], in test [7], in test [2], in [4] and in test [5] was “inactive” each time. Further, the outcome in [3] was inactive.

Take `COc1cc(OC)c(/C=C2/C(=O)Nc3ccccc32)c(OC)c1`: the Potency result in [1], in test [7], in [2], in [4] and in [5] was “inactive” in each case. Further, in test [3], the result was inactive. Also, in [6], the max response was 33.5% (inactive).

As to `CN1CC(=O)N/C1=N/C(=O)Nc1cccc(Cl)c1`, the Potency entry in [1], in test [7], in test [2] and in test [4] was “inactive” in each case. In addition, the outcome in [3] was inactive. Moreover, in test [6], the max response was 11.6% (inactive) and 35.9% (inactive). In addition, the remaining parasite growth % (stronger effect = lower value) in [8] worked out at 102%. For the same compound, in [9], the activity, percent of control worked out at 106%.

Regarding `NC[C@H]1O[C@@H](n2cnc3c(N)ncnc32)[C@H](O)[C@@H]1O`, the Potency result in [1], in test [7], in [2], in [4] and in test [5] was “inactive” throughout. Moreover, the result in test [3] was inactive. Besides, in test [6], the max response was -2.15% (inactive).

As to `NC(N)=NC(=O)c1nc(Cl)c(N2CCCCCC2)nc1N`, the Potency result in test [1], in test [2], in test [4] and in test [5] was “inactive” in each case. Moreover, the outcome in [3] was inactive. Also, the Potency in test [6] was 891 nM (active).

Consider `c1cnc2c(c1)ccc1cccnc12`, for which the Potency entry in test [1], in [7], in [10], in test [4], in test [5] and in test [12] was “inactive” in each case. Moreover, the max response in [11] is -9.05% (inactive). In addition, the result in test [3] was inactive. Further, the Potency in test [6] was 1870 nM (active).

Consider `Nc1ncnc2c1ncn2[C@@H]1O[C@H](COP(=O)(O)CP(=O)(O)OP(=O)(O)O)[C@@H](O)[C@H]1O`, for which the Potency entry in test [1], in test [7], in [2] and in test [4] was “inactive” each time. Besides, the outcome in [3] was inactive. In addition, in test [6], the max response is 13.9% (inactive).

For `O=C(O)CNC(=O)C(CS)Cc1ccccc1` (stereo not given), the Potency result in test [1], in [7], in test [2], in [4] and in test [5] was “inactive” in each case. Besides, the outcome in test [3] was inactive.

For the compound `N.N.O=C(O)C1(C(=O)O)CCC1.[Pt]`, the Potency entry in test [7], in [2] and in test [5] was “inactive” each time. In addition, the outcome in test [3] was inactive. Besides, the max response in test [6] is -4.37% (inactive).

For `CN1[C@@H]2CC[C@H]1CC(OC(=O)C(CO)c1ccccc1)C2` (stereo not given in full), the Potency result in test [10] and in test [12] was “inactive” each time. The max response in [11] is -6.68% (inactive); in [13] it was -4.41% (inactive).

Turning to `O=C(O)c1ccccc1Nc1cccc(C(F)(F)F)c1`, the Potency result in [10] and in test [12] was “inactive” in each case. Besides, the max response was 0.398% (inactive) in test [11] and -8.76% (inactive) in test [13].

Regarding `CN(C)c1ccc(N=NS(=O)(=O)O)cc1`, the figures for the Potency in test [10] and in [6] were 54500 nM (active) and 35500 nM (active), respectively. Moreover, the Potency result in test [14] and in test [12] was “inactive” each time. Further, the max response in test [11] is -12.4% (inactive) and -28.6% (inactive); in test [13] it was -6.45% (inactive) and -13.1% (inactive).

Take `O=C(O)[C@H](O)[C@@H](O)[C@H](O)[C@H](O)CO`: the Potency entry in test [10] and in test [12] was “inactive” in each case. Further, the max response in test [11] was 21% (inactive); in test [6], -9.36% (inactive) and 0.225% (inactive); in [13], -14.1% (inactive).

As to `Nc1cc(-c2ccncc2)c[nH]c1=O`, the Potency result in [10] and in test [12] was “inactive” in each case. Further, the max response in [11] is -1.18% (inactive); in [6], 14.6% (inactive); in test [13], -3.39% (inactive).

`COC1=C(OC)C(=O)c2ccccc2C1=O`: the Potency result in [7], in test [2] and in test [4] was “inactive” throughout. Besides, the outcome in [3] was inactive. Besides, the Potency in [6] was 3980 nM (active).

As to `C#C[C@]1(O)CC[C@H]2[C@@H]3CCc4cc(O)ccc4[C@H]3CC[C@@]21C`, the Potency entry in test [10], in [14] and in test [12] was “inactive” in each case. In addition, the max response in test [11] was 6.34% (inactive) and 7.49% (inactive); in [6], 16.7% (inactive); in test [13] it was -11.3% (inactive) and -0.854% (inactive).

`NCCO`: the Potency result in test [10], in test [14] and in test [12] was “inactive” in each case. In addition, the max response in test [11] is 3.76% (inactive); in test [6] it was 6.49% (inactive).

As to `O=C(O)/C=C\C(=O)O`, the Potency result in test [10], in [14] and in [12] was “inactive” in each case. The max response in [11] was -4.39% (inactive); in [13], 5.88% (inactive).

In the case of `COc1cc(/C=C/C(=O)CC(=O)/C=C/c2ccc(O)c(OC)c2)ccc1O`, the Potency in test [10] was 21100 nM (active). Also, the max response in test [11] is -2.44% (inactive).
